# Shiga inhibitor = A qHTS for Small Molecule Inhibitors of Shiga Toxin | actives 9.2% (n = 290,000) | inhibition, % at 38.7 µM | Vero cells, Shiga toxin protein synthesis inhibition reporter; in the data active = inhibition mostly above about 28%, no sharp cut-off; inactive = mostly below about 43%; note: 0% is about no effect
# AMA1-RON2 inh = qHTS for Inhibitors of AMA1-RON; Towards Development of Antimalarial Drug Lead: Primary Screen; Plasmodium falciparum AMA1 (3D7) - RON2 peptide interaction; AlphaScreen AMA1-biotinylated RON2 peptide binding; Potency, µM (series often up to 58.2 µM), without a hit: at the top dose activity change, negative = inhibition, actives largely listed as inhibitors; actives 0.2% (n = 360,000); AID 720542, 2013;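 note: potency is the fitted concentration of half-maximal effect; 0% = vehicle wells and -100% = peptide control; nearly all actives have a fitted effect of over 45% in size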
#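 AMA1 (3D7) with his tag at 25 nM final met compounds first, then biotinylated RON2 peptide at 25 nM; detection used donor plus acceptor beads, 10 µg/mL apiece, read by AlphaScreen after 30 min at room temperature.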
# Cycloheximide cs = Cycloheximide Counterscreen for Small Molecule Inhibitors of Shiga Toxin. cell reporter, cycloheximide protein synthesis inhibition counterscreen. max response, %. actives 12% (n = 300,000). AID 2314, 2010; in the data active = max response mostly above about 13%, no sharp cut-off; inactive = mostly below about 14%; note: read at 38.3 µM for the half of the compounds with a filed dose; 0% is about no effect
# HCV inh = qHTS Assay for Inhibitors of Hepatitis C Virus (HCV); Huh7.5.1 HCVcc-Cre infection, luciferase reporter, 44 h; Potency, µM (doses to about 41.8 µM), for inactives: top-dose activity change, negative = inhibition, hits mostly inhibitors; actives 3.4% (n = 340,000); AID 651820, 2012; note: potency is the fitted concentration of half-maximal effect; % is set by controls: 0 for no effect and ±100 for the full control effect
#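 Antiviral activity was scored by luciferase reporter output from cells infected with HCVcc-Cre (~0.5 moi) in presence of compound, 44 h infection period, cells seeded 1,000/well 4 h prior.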
# Pf growth 48h = Primary qHTS for delayed death inhibitors of the malarial parasite plastid, 48 hour incubation. P. falciparum luciferase growth in erythrocytes, 48 h. Potency, µM (highest dose often 28.7 µM), without a hit: top-dose activity change, negative = inhibition, hits mostly inhibitors. actives 5.9% (n = 310,000); note: potency is the fitted concentration of half-maximal effect; % is set by controls: 0 for no effect and ±100 for the full control effect
#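 In quantitative HTS format, infected erythrocytes bearing luciferase-reporter parasites were treated for a single generation at 37 C. Luminescence after adding detection reagent served as the growth measure.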
# Pf growth 96h = Primary qHTS for delayed death inhibitors of the malarial parasite plastid, 96 hour incubation; P. falciparum luciferase reporter growth, 96 h; Potency, µM (top dose mostly 28.7 µM), inactives show top-dose activity change, negative = inhibition, hits mostly inhibitors; actives 6.9% (n = 320,000); AID 504834, 2011; note: potency is the fitted concentration of half-maximal effect; % is set by controls: 0 for no effect and ±100 for the full control effect
#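 Cell-based qHTS: luciferase-tagged P. falciparum in erythrocytes (2% hematocrit, 0.05% parasitemia final) incubated with compounds for 96 hours, 37 C, 5% CO2; luciferase detection reagent then added and luminescence measured.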
# * hit, by the source's call; ? = inconclusive; . = no result given; + = active, no number; [ ] = dose if it differs, or a comment. In the library only some 21% were active in any assay of this set; here they are far more common. Unless noted, calls come from the whole dose curve; as a rule, active = well fitted curve in the direction sought with a large enough effect; inconclusive = small, poorly fitted or top-dose-only effect, or another doubt; inactive = no such curve, though single readings can be large; an effect the other way counts as inactive or inconclusive.
SMILES,Shiga inhibitor,AMA1-RON2 inh,Cycloheximide cs,HCV inh,Pf growth 48h,Pf growth 96h
O=C(NCCN1C(=O)S/C(=C/c2ccccc2)C1=O)C1CCCN1C(=O)c1cccs1 (centres undefined),0,9%,-3,-12%,1%,?
CC(=O)Nc1ccc(NC(=O)CSc2nc(=O)n(Cc3ccncc3)c3c2CCC3)cc1,.,-2%,.,10%,-39%,-10%
O=C1OCCC1=COCCCCCCOC=C1CCOC1=O,.,5%,.,.,.,.
COc1cc(OC)c(NC(=O)C2CCN(S(=O)(=O)c3ccc4c(c3)CC(C)N4C(C)=O)CC2)cc1Cl (centres undefined),-4,14%,17*,?,0%,0%
CCCCC(=O)NC(c1ccccc1Cl)c1c(O)ccc2ccccc12 (centres undefined),-14,19%,-1,-4%,10µM*,62%
CCOc1ccc(C2CC(c3c(O)n(C)c(=O)n(C)c3=O)=NN2)cc1 (centres undefined),-1,61%,-2,-13%,?,15µM*
C/C=C(/C)C(=O)OC1c2c(ccc3ccc(=O)oc23)OC(C)(C)C1OC(C)=O (centres undefined),9,19%,8,?,8.3µM*,?
Cc1ccc(NC(=S)NCCc2cnc[nH]2)cc1C,-8,38%,-2,5%,2%,33%
Cn1c(N)c(NC(=S)NC2CCCCC2)c(=O)n(C)c1=O,.,3%,.,7%,.,.
COC(=O)C(Cc1ccc(OC(=O)c2ccc(C)cc2)cc1)N1Cc2ccccc2C1=O (centres undefined),89*,17%,57*,14%,57%,53%
COC(=O)c1ccc(NC(=O)CCOc2ccccc2)cc1,37,1%,22*,3%,16%,-3%[5.75 µM]
O=C(CCNC(=O)Cn1ccc2ccccc2c1=O)NCC1CCCC1c1ccccc1 (centres undefined),-16,7%,-2,7%,27%,-28%
Cc1ccccc1CSCCNC(=O)c1ccccc1,12,0%,12,19%,12µM*,0%
O=C(Nc1ccc(N2C(=O)C3C4C=CC(C4)C3C2=O)cc1Cl)c1cccs1 (centres undefined),3,-4%,6,13%,2%,?
N/C(=N\OC(=O)c1ccc(Cl)cc1Cl)c1ccccc1,127*,54%,56*,?,58%,87%
Cc1ccc2nc(-c3ccccc3)cc(C(=O)N3CCN(c4ccccc4O)CC3)c2c1,.,-11%,.,1%,10µM*,?
O=C(NNC(=O)c1ccccc1C(=O)O)c1ccc(-c2ccccc2)cc1,28,.,16,.,5%,9%
Cc1ccccc1NC(=O)Nc1ccc2c(c1)OCO2,77*,6%,44*,-5%,91%,90%
CC[C@H](C)Cc1cn([C@@H](CCCCNC(=O)OC(C)(C)C)C(=O)NCCCCCCCCCCC(=O)N2CCN(C(=O)OC(C)(C)C)CC2)nn1,.,15%,.,?,2.1µM*,1µM*
CN(C(=O)COC(=O)c1cc(S(=O)(=O)N2CCCCC2)ccc1Cl)c1ccccc1,.,0%,.,-29%,?,?
COC(=O)CCCC(=O)N1CCC(CCC(=O)NCc2ccc(F)cc2)CC1,-4,14%,-1,9%,-19%,15µM*
Cc1c(CCO)c(=O)[nH]n1S(=O)(=O)c1ccccc1,-9,5%,-3,17%,3.3µM*,-6%
Cc1cccc(NC(=O)CSc2ncnc3sc(C)cc23)c1,36,7%,4,-22%,15%,42%
C=CCNC(=O)c1oc2ccc(S(=O)(=O)N3CCCCC3)cc2c1C,-4,0%,-1,2%,-22%,?
O=C(Nc1ccccc1)OC1CCCCc2cccnc21 (centres undefined),31,-4%,12,1%,7%,6%
Fc1ccc(-c2nnc(CSc3nnc(-c4cccs4)o3)o2)cc1,28,32%,10,-9%,.,65%
CCCS(=O)(=O)NC(=O)C1(C)CCN(C(=O)COc2ccccc2)C1 (centres undefined),.,7%,.,.,.,.
Fc1ccc(CSc2ccc(-c3cccs3)nn2)cc1,38,5%,30*,15%,113%,84%

# Screening results from PubChem.
